# Experimental data as given in the supplement of paper PMC3334620.
# Whole data set: some 33,000 sequences, median “E-score (-0.5 to 0.5)” near -0.012, cut for the highest 2% near 0.29. The sample holds the highest values, similar sequences and a random draw of the others, so the mix is not that of the screen.
# Molecular target: T1, Ybr033w (UniProt P38073)
# T1 sequence: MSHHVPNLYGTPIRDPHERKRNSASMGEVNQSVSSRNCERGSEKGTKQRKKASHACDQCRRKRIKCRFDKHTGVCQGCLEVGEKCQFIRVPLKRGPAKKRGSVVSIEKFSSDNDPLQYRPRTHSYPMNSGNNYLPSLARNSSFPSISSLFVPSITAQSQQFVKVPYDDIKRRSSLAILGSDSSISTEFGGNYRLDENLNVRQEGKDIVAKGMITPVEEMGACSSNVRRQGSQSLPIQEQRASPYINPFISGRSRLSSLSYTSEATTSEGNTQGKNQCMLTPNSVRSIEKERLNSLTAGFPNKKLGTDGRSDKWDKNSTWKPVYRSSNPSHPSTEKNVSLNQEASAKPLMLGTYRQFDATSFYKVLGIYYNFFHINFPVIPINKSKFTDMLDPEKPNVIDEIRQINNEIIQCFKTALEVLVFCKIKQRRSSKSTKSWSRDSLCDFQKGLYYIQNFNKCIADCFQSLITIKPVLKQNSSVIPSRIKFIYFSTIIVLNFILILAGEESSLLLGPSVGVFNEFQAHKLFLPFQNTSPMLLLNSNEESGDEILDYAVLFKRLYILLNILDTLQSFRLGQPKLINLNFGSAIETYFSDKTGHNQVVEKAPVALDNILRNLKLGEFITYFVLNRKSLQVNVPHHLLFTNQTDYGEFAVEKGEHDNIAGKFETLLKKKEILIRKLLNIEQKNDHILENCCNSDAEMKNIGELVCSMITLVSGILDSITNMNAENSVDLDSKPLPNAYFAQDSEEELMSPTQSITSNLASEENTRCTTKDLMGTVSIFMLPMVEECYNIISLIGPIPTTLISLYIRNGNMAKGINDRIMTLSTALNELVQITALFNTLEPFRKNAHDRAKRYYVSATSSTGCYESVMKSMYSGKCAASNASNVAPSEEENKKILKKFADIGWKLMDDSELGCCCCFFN
# Assay: PBM E-score (8-mer binding enrichment) (E-score (-0.5 to 0.5)); higher = stronger / more preferred TF binding
# Settings: protein concentration: 200 nM; construct: GST-full length
# In short: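 Bound GST-tagged yeast transcription factors, applied at about 100-200 nM to double-stranded universal all-10-mer Agilent arrays, were detected with fluorescent anti-GST. Scans were normalised with masliner. A modified Wilcoxon-Mann-Whitney statistic, the E-score, was assigned to each ungapped eight-base word pooled with its reverse complement by the Universal PBM Analysis Suite.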
row,Sequence,PBM E-score
1,GCGAGACA,-0.0827
2,TAAGTGAA,0.293
3,GATGCTAC,0.0488
4,CCCCAAGA,-0.0572
5,CAGTGATA,0.0511
6,CGGATGAA,0.371
7,CATCCGCA,0.156
8,CTTCCGAA,0.208
9,ATTTTCAG,0.148
10,TAACTATA,0.242
11,CTTATTTC,0.235
12,AGAAGAAC,0.171
13,CATTTATC,0.278
14,ACAGCTAG,-0.105
15,CTGGATTC,0.00016
16,AAATTCAA,0.288
17,ACGGAACC,-0.0347
18,AATTTACC,0.103
19,GATCAATC,0.184
20,TATTACAA,0.307
21,AGCTGCCG,-0.115
22,CGCCCCAA,-0.118
23,CGGCTCAA,0.103
24,CAATGATC,0.0568
25,GATTCTGC,0.0635

row,Sequence,PBM E-score
1,GATTTACA,0.297
2,CTAGCGAG,-0.177
3,GTGGATTA,0.164
4,GCAATTTA,0.307
5,AGTGGTAG,0.0179
6,GATTAACA,0.396
7,AGCAGGAA,0.0849
8,AATATTCA,0.226
9,CTAGAGCC,-0.0992
10,AATTGATG,0.309
11,AGGAAAAC,0.12
12,CGCTACTA,0.218
13,AGACTGCC,-0.219
14,CCGGATCC,-0.129
15,CGTATTTA,0.311
16,ACACTCTA,0.121
17,ACTCGAAG,-0.242
18,GAGCCCAC,-0.27
19,CAATAACA,0.066
20,ATGGATAA,0.259
21,CTGATAGC,-0.0429
22,CCGATTAG,-0.131
23,CTGAGACC,-0.291
24,CGATTATC,0.07
25,AAAATTTC,0.132

row,Sequence,PBM E-score
1,AGTAAGAC,-0.00585
2,AAGTATAG,0.12
3,AGAGTAAG,0.126
4,ATTAGATC,0.0257
5,AATTTACG,0.232
6,TCGGGAAA,0.253
7,GATAAACA,0.298
8,CGTTCTAC,0.00885
9,AAACAATC,0.234
10,AGTTCTTC,0.3
11,CTATGATA,0.113
12,AAAATTCA,0.359
13,CGGAATAC,0.186
14,AATGATTC,0.306
15,CTTTTGGC,-0.0369
16,ATATTGTC,0.215
17,AACAACTA,0.147
18,ATGCCTAC,-0.0813
19,ATTGTTTG,0.118
20,AGATACCT,-0.0724
21,GTTTTCCA,0.215
22,GACGGTCC,-0.273
23,CTTAAATA,0.114
24,GCGGAACA,0.265
25,ATACCTAT,0.102

row,Sequence,PBM E-score
1,TACAATCA,0.171
2,CAGGCGGA,0.122
3,TATTTTAA,0.26
4,TGAAGGAA,0.211
5,GGAGAGAC,-0.0678
6,CATTATTC,0.213
7,AAAATGGA,0.197
8,CCTATTCG,-0.149
9,CTCCAGAA,-0.0883
10,CGGATATC,0.0386
11,GACGAGTA,0.0188
12,AGTTGTTC,0.337
13,ATGATTAA,0.231
14,AAGCCACA,-0.0702
15,GTATTTTA,0.23
16,AGGATGAA,0.187
17,AAGTCTTA,-0.00514
18,GACCTCCC,-0.249
19,AAAAAAGT,0.353
20,GTGTGTGA,0.0756
21,AAGAAAAT,0.331
22,GACTTATC,-0.152
23,TAAAGTTA,0.358
24,CTACAAAA,0.00298
25,GACCTATA,0.189

row,Sequence,PBM E-score
1,ATCACAAG,0.107
2,AAGTACTG,0.112
3,TAAAAATA,0.285
4,TGGAAAAA,0.458
5,CCTCGTAA,-0.0544
6,CTCCACAA,0.0525
7,AATGATCA,0.0742
8,AATTTTAA,0.285
9,AGTAATTA,0.232
10,GACGATTA,-0.0748
11,GGGAAAAA,0.453
12,GCGGGAAA,0.128
13,CAAATATC,0.269
14,CATTAAAG,0.147
15,ACTATATG,0.256
16,AGAAGAAA,0.0907
17,CGGAATAA,0.468
18,AGAACTAG,-0.084
19,AAACTCAT,0.274
20,GGGTGAAA,0.0993
21,CTACTAAC,0.222
22,CGCGAGCA,-0.12
23,TAAATTGA,0.265
24,ACTGCTAC,0.0898
25,ATTAACAC,0.368
